# Assay results: PubChem BioAssay
# Calls of active or inactive are those of the source.
# Legend:
# [1] = system: PRMT1 (protein arginine N-methyltransferase 1); experiment: small molecules binding arginine methyltransferase PRMT1 – biochemical, small-molecule microarray, 635 nm fluorescence, primary screen (AID 1088); settings: higher = more signal;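 also: binding of Prmt1 protein to compounds spotted on small-molecule microarray slides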
# [2] = growth effects on S. cerevisiae YJM789 – YJM789 clinical isolate, OD600, 24 h, basal, primary screen (AID 1089); settings: higher = more signal, called active from +8 up or from −8 down;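 also: growth of clinical yeast isolate S. cerevisiae YJM 789 seeded 1000 cells per well; test concentration not given here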
# [3] = S. pombe growth modifiers, basal conditions – strain 972, OD600, 24 h, no modulator, primary screen (AID 1090);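 also: basal condition with compound alone and no growth modifier present; test concentration not given here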; settings: S. pombe 972 growth, higher = more signal, called active from +8 up or from −8 down
# [4] = budding yeast growth modifiers under rapamycin – strain BY4716, OD600, 96 h, primary screen (AID 1091); also: test concentration not given here; settings: S. cerevisiae BY4716 + rapamycin, higher = more signal, called active from +8 up or from −8 down
# [5] = molecular target: Torsin-1A-interacting protein 2 (Homo sapiens) (UniProt Q8NFQ8); experiment: small molecules binding lysate-expressed LULL1 – cell lysate, human LULL1 lysate, 635/667 nm fluorescence, primary screen (AID 1092); settings: small-molecule microarray, hLULL1 lysate binding, 635 nm fluorescence; higher = more signal;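 also: probe is lysate of COS7 cells overexpressing human LULL1; score merges per-feature 667 nm fluorescence with signal-to-noise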
# [6] = optical density change of DRC41 E. coli – strain DRC41, OD650, 24 h, E. coli filamentation project, primary screen (AID 1093);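 also: MC1000 strain lacking acrAB efflux and sulA so SOS filamentation is blocked; test concentration not given here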; settings: E. coli DRC41 growth, higher = more signal, called active from +8 up or from −8 down
# [7] = probe aLefty2 binding to arrayed compounds – biochemical, biotinylated probe, 635/667 nm fluorescence, primary screen (AID 1094); settings: small-molecule microarray, higher = more signal;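 also: score merges spot fluorescence near 667 nm with spot signal-to-noise ratio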
# [8] = system: Noggin (protein binding on small-molecule microarray); experiment: small molecules binding Noggin protein – biochemical, 635/667 nm fluorescence, primary screen (AID 1095); settings: 635 nm fluorescence, higher = more signal;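 also: score merges 667 nm feature fluorescence with signal to noise over triplicate slides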
# [9] = molecular target: Neurogenic locus notch homolog protein 3 (Homo sapiens) (UniProt Q9UM47); experiment: small molecules binding NOTCH3 protein – biochemical, 635/667 nm fluorescence, primary screen (AID 1096); settings: small-molecule microarray, 635 nm fluorescence, higher = more signal
# [10] = probe aEGFR binding to arrayed compounds – biochemical, biotinylated probe, 635/667 nm fluorescence, primary screen (AID 1097); settings: small-molecule microarray, higher = more signal;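 also: probe is a biotinylated anti-EGFR antibody binding compounds printed on slides; score combines fluorescence near 667 nm and signal to noise of each spot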
# Sequence of Torsin-1A-interacting protein 2 (Homo sapiens) (Q8NFQ8 whole entry, looked up): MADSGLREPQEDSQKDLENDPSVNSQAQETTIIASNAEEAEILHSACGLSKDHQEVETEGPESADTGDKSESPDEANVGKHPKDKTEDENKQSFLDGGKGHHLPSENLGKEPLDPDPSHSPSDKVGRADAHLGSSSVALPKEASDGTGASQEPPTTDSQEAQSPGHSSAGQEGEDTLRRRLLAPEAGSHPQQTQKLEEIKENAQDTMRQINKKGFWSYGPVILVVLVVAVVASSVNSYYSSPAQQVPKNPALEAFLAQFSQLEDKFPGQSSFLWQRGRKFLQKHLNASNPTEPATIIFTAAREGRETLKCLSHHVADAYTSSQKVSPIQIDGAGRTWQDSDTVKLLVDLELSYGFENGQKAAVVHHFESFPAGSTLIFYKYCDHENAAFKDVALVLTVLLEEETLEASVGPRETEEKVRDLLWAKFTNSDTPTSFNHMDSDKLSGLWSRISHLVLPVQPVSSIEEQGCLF
# Sequence of Neurogenic locus notch homolog protein 3 (Homo sapiens) (Q9UM47 whole entry, looked up): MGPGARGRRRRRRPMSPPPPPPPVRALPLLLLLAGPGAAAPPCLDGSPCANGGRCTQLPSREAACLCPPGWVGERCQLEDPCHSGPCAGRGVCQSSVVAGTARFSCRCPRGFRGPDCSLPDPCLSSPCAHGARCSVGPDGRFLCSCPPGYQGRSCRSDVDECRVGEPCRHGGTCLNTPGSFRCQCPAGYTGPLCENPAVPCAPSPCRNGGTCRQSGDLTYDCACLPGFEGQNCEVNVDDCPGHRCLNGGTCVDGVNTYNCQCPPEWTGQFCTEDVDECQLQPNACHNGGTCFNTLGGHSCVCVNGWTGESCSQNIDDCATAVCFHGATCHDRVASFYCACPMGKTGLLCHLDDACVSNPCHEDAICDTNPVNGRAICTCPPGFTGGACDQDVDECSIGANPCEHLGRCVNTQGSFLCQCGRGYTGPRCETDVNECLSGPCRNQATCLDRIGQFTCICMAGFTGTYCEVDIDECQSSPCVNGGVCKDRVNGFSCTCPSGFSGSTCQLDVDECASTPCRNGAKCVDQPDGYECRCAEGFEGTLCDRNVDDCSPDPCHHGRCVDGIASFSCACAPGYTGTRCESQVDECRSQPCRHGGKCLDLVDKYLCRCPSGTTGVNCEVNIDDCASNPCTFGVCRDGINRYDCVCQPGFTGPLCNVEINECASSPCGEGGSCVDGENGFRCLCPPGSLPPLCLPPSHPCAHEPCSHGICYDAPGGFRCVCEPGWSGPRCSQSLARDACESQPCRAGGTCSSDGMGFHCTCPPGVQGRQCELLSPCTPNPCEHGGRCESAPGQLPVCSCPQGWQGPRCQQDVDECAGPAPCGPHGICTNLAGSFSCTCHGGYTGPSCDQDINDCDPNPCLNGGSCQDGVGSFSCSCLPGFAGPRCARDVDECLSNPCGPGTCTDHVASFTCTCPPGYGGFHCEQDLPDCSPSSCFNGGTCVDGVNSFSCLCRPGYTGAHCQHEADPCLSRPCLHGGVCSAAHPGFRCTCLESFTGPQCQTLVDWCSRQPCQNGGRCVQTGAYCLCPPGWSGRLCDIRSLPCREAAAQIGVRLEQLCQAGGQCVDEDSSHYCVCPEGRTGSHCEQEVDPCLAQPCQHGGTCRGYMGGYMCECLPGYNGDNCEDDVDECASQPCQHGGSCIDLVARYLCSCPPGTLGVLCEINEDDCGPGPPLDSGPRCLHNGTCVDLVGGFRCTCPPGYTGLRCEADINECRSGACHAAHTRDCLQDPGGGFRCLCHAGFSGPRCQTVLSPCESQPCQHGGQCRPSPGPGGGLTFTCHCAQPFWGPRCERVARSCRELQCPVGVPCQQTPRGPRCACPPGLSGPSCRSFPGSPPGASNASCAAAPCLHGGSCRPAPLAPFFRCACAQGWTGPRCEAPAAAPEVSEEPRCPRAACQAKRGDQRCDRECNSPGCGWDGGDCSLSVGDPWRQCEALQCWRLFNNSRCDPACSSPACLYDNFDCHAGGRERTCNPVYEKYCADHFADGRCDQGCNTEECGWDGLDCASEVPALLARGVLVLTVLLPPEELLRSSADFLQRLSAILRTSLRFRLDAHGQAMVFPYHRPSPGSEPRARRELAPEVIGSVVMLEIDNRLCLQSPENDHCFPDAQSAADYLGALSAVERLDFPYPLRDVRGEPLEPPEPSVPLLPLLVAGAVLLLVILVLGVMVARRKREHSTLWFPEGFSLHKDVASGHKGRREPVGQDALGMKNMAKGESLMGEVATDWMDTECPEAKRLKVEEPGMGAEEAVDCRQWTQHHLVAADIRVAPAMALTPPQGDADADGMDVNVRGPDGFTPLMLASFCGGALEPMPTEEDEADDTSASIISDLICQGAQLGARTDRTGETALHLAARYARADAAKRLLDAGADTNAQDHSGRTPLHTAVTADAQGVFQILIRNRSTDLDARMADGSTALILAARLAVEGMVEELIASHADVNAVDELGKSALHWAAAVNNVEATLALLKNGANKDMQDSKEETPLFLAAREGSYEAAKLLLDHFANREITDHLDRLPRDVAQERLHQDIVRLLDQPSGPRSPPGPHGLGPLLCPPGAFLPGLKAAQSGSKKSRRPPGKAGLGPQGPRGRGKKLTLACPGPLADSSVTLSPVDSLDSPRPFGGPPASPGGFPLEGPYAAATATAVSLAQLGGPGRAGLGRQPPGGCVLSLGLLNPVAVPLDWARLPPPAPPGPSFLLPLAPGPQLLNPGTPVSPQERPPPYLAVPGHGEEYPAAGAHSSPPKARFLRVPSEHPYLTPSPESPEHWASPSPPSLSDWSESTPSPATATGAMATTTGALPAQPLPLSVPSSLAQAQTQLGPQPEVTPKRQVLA
SMILES,composite z-score [1],z-score [2],z-score [3],z-score [4],composite z-score [5],z-score [6],composite z-score [7],composite z-score [8],composite z-score [9],composite z-score [10]
CC(C)NC(=O)[C@@]1(c2ccc([N+](=O)[O-])cc2)CC(=O)N(C2CCCCC2)[C@@H]1c1ccc(CO)cc1I,1.03,0.719 (inactive),0.475 (inactive),2.6 (inactive),2.33,1.21 (inactive),0.134,-0.941,-0.0996,-0.0185
COc1ccc(CCNC(=O)[C@@]2(C)c3ccccc3C(=O)N(C(C)C)[C@H]2c2ccc(CO)cc2)cc1,0.601,-0.122 (inactive),-0.366 (inactive),-0.321 (inactive),2.15,0.721 (inactive),-0.107,0.456,-0.399,0.0117
COc1cc2c(cc1OC)CN(C(=O)[C@@H]1[C@H]3C(=O)O[C@H](c4ccccc4)[C@H](c4ccccc4)N3[C@H](c3ccc(O)cc3)[C@@]13C(=O)Nc1ccccc13)CC2,1.35,0.27 (inactive),-0.0755 (inactive),0.637 (inactive),3.04,3.03 (inactive),-0.115,0.497,0.347,-0.115
COC(=O)[C@@]1(Cc2ccccc2)[C@H]2c3cc(C(=O)N4CCCC4)n(Cc4ccc(S(C)(=O)=O)cc4)c3C[C@H]2CN1C(=O)c1ccccc1,0.375,0.527 (inactive),0.955 (inactive),0.671 (inactive),3.56,-0.47 (inactive),0.0495,0.0689,1.01,0.348
CC(C)(C)OC(=O)CC[C@]1(C(=O)N2CCOCC2)N=C(c2ccc(OCCCO)cc2)O[C@H]1c1ccccc1N=[N+]=[N-],1.28,-0.54 (inactive),-0.496 (inactive),-0.531 (inactive),3.25,1.57 (inactive),0.124,0.356,0.671,0.0552
COC(=O)[C@@]1(Cc2ccc(F)cc2)[C@H]2c3cc(C(=O)N(C)C)n(Cc4ccccc4)c3C[C@H]2CN1C(=O)c1ccccc1,0.964,0.428 (inactive),1.49 (inactive),3.85 (inactive),1.73,-0.466 (inactive),0.318,-0.004,1.14,0.0709
CC(C)C[C@@H]1NC(=O)[C@@H]2C[C@H](C(=O)O)[C@H](c3cccc(OCCO)c3)N2C1=O,0.64,-0.19 (inactive),-0.734 (inactive),-0.56 (inactive),1.89,1.06 (inactive),-0.173,-0.0135,-0.155,-0.229
O=C1C2C=CC(C(O)Cc3ccccc3)N(n3cnnc3)C2C(=O)N1Cc1ccccc1 (stereo not given),0.411,-0.112 (inactive),0.116 (inactive),0.343 (inactive),2.93,-1.25 (inactive),0.0906,-0.785,0.153,-0.0592
C=C(COC)/C(=C/C[C@@H](OC(C)=O)c1ccc(OCCO)cc1)c1cnc2ccccc2c1,1.19,-0.938 (inactive),-1.5 (inactive),-1.05 (inactive),0.014,2.33 (inactive),-0.0998,1.89,1.08,-0.067
Cc1ccc(S[C@]2(C(=O)NCCCN(C)C)CC(=O)N(Cc3ccccc3C(F)(F)F)[C@@H]2c2ccc(CO)cc2)cc1,0.486,-0.339 (inactive),-0.543 (inactive),-0.914 (inactive),1.91,0.783 (inactive),0.0446,-0.858,-1.3,-0.227
Cc1ccc(S[C@]2(C(=O)NCCCN(C)C)CC(=O)N(Cc3cc(C(F)(F)F)cc(C(F)(F)F)c3)[C@@H]2c2ccc(CO)cc2)cc1,0.383,-1.15 (inactive),-0.79 (inactive),-0.497 (inactive),0.923,-0.356 (inactive),-0.0478,-0.768,-1.5,-0.113
C=CCOC(=O)[C@H]1[C@@H]2C(=O)O[C@@H](c3ccccc3)[C@@H](c3ccccc3)N2[C@@H](c2ccc(OCCOC(=O)[C@@H]3C[C@@H]4C(=O)N[C@@H](CCCCNC(C)=O)C(=O)N4[C@@H]3c3ccc(O)cc3)cc2)[C@]12C(=O)Nc1ccccc12,1.54,1.7 (inactive),-0.133 (inactive),3.53 (inactive),2.6,-0.264 (inactive),0.0025,1.14,1.08,-0.0625
CCCC[C@@H]1C[C@H]1[C@@H](NC(=O)c1ccco1)c1ccccc1C(F)(F)F,-0.191,0.493 (inactive),1.13 (inactive),-0.0491 (inactive),1.53,-0.763 (inactive),1.36,-0.339,0.453,0.856
COc1cc2c(cc1OC)CN(C(=O)[C@H]1[C@@H]3C(=O)O[C@@H](c4ccccc4)[C@@H](c4ccccc4)N3[C@@H](c3ccc(O)cc3)[C@]13C(=O)Nc1ccccc13)CC2,1.27,1.16 (inactive),0.536 (inactive),1.74 (inactive),2.32,-0.204 (inactive),-0.139,0.0366,0.518,-0.191
CCC(CC)C(O)C1C=CC2C(=O)NC(=O)C2N1Nc1ccccn1 (stereo not given),-0.26,0.188 (inactive),1.22 (inactive),0.315 (inactive),1.35,-0.691 (inactive),0.0744,-0.441,-0.412,0.148
COC(=O)[C@@]1(CCC(=O)OC(C)(C)C)N=C(c2ccc(OCCCO)cc2)O[C@H]1c1ccccc1N=[N+]=[N-],1.28,0.0049 (inactive),-0.786 (inactive),33.6 (active),1.83,0.817 (inactive),-0.309,0.714,0.388,-0.0828
C=CCN1C(=O)[C@]2(O[C@H](CCn3cc([C@H](O)c4ccccc4)nn3)[C@@H]([Si](C)(C)c3ccc(OC)cc3)[C@@H]2C)c2cc(N3CCC3=O)ccc21,0.942,0.487 (inactive),0.406 (inactive),2.47 (inactive),1.56,1.28 (inactive),-0.0397,1.82,0.803,-0.154
C=C(CC1([C@@H](NP(=O)(c2ccccc2)c2ccccc2)[C@H]2C[C@@H]2CCCC)CC1)c1ccccc1,0.759,-0.254 (inactive),0.204 (inactive),3.83 (inactive),2.53,-0.357 (inactive),0.153,-0.591,0.418,-0.0844
O=C1C[C@@](C(=O)NC2CC2)(c2ccc([N+](=O)[O-])cc2)[C@@H](c2ccc(CO)cc2I)N1C1CCCCC1,1.53,-0.457 (inactive),-0.173 (inactive),1.45 (inactive),2.82,0.233 (inactive),-0.05,1.25,1.07,-0.0828
O=C1C[C@@](C(=O)NCC(F)(F)F)(c2ccc([N+](=O)[O-])cc2)[C@@H](c2ccc(CO)cc2I)N1C1CCCCC1,1.55,-0.732 (inactive),0.294 (inactive),1.16 (inactive),2.52,-0.426 (inactive),0.0524,0.572,1.09,0.0721
COCCOC(=O)N1C(=O)[C@@]2(c3cc(C#CCCO)ccc31)[C@H](C(=O)N1CCCCCCC1)[C@H]1C(=O)O[C@H](c3ccccc3)[C@H](c3ccccc3)N1[C@@H]2c1ccc(OCCO)cc1,1.51,1.33 (inactive),1.3 (inactive),2.08 (inactive),3.52,0.584 (inactive),1.53,1.55,0.93,1.04
COC(=O)[C@H](Cc1ccccc1)N1CC2=C[C@@H](C3CC3)n3c(=O)n(C)c(=O)n3[C@H]2[C@@H]1[C@@H](O)Cc1ccccc1,1.06,-0.973 (inactive),-1.15 (inactive),0.0538 (inactive),2.88,-0.89 (inactive),-0.136,1.15,1.02,0.142
CCOC(=O)C[C@H]1[C@H](OC(=O)c2ccc(C(=O)c3ccccc3)cc2)[C@@H](NC(=O)CC(C)C)c2cc(OCCCO)ccc2N1C(=O)c1ccc2ccccc2n1,1.48,1.09 (inactive),0.606 (inactive),0.607 (inactive),1.99,0.995 (inactive),0.106,0.693,1.13,-0.0565
[N-]=[N+]=NCc1ccccc1C[C@]1(C(N)=O)COC(c2ccc(OCCCO)cc2)=N1,0.945,-4.72 (inactive),-1.09 (inactive),-1.19 (inactive),3.1,1.95 (inactive),0.0567,-0.572,0.31,0.0641
O=C1O[C@@H](c2ccccc2)[C@@H](c2ccccc2)N2[C@@H](c3ccccc3OCCO)[C@]3(C(=O)Nc4ccc(C#CC5=CCCCC5)cc43)[C@@H](C(=O)N3CCCCCCC3)[C@H]12,1.53,1.1 (inactive),-0.354 (inactive),2.02 (inactive),4.38,-0.641 (inactive),1.74,1.88,1.02,1.34
NC(=O)NCC#Cc1ccc2c(c1)[C@]1(C(=O)N2)[C@H](c2ccc(O)cc2)N2[C@H](c3ccccc3)[C@H](c3ccccc3)OC(=O)[C@H]2[C@@H]1C(=O)O,-0.019,0.801 (inactive),-0.0898 (inactive),0.607 (inactive),0.966,-0.504 (inactive),-0.255,-0.581,-0.156,-0.191
CCCCN1CC=CC23O[C@@H]4C=CCCOC(=O)C4[C@H]2C(=O)N(CCCCCCO)[C@@H]3C1=O (stereo not given in full),1.31,-0.0739 (inactive),-0.576 (inactive),0.2 (inactive),1.74,-0.444 (inactive),-0.462,-0.235,0.294,-0.227
Cc1ccc(S[C@]2(C(=O)NCCCN(C)C)CC(=O)N(Cc3cc(C(F)(F)F)cc(C(F)(F)F)c3)[C@@H]2c2ccc(CO)cc2I)cc1,-0.371,-1.17 (inactive),-3.06 (inactive),1.03 (inactive),1.77,0.888 (inactive),0.269,-1.64,-0.937,-0.0246
